Source: ChEMBL document CHEMBL3988442, “University of Dundee, Small-Polar-MMV Screening Library” (2021)
In all, about 69,000 compounds went through this assay and about 950 (1.4%) showed an effect of 50% or more. This excerpt belongs to a sample that is enriched for strong results.

Test system: Mycobacterium tuberculosis
Experiment: Cornell M. t heat shock assay; note: in the data most compounds retested in dose-response had high values
Type: functional, organism-based
Set-up: dose or concentration left out as unconfirmed

Row | SMILES | Percent Effect [%]
1 | CCOCC(=O)N1CCC2(CC1)CC(c1ccccc1)CO2 (configuration not stated) | 16.4
2 | CN1CCCC(c2cccc(-c3cccc(Cl)c3)n2)C1 (configuration not stated) | -13.07
3 | Cc1nnc([C@@]23CCO[C@@H]2CCN(S(=O)(=O)c2ccccc2)C3)o1 | 53.88
4 | O=C(O)C(F)(F)F.O=C(c1ccno1)N1CC[C@@H]2O[C@@H](COCCN3CCCC3)CC[C@@H]21 | -5.47
5 | CSc1[nH]nc(NC(=O)c2ccncc2)c1C#N | 6.331
6 | CN(C)CCNCCC(Cc1ccccc1)C1CCOC(C)(C)C1.O=C(O)C(=O)O (configuration not stated) | -22.2
7 | Cc1ccc(CN[C@@H]2COC[C@H]2Cc2cc(C)no2)cc1.O=C(O)CC(O)(CC(=O)O)C(=O)O | 0.5554
8 | O=C(NCc1ccccn1)[C@@]12CCO[C@@H]1CCN(Cc1ccccn1)C2.O=C(O)C(F)(F)F.O=C(O)C(F)(F)F.O=C(O)C(F)(F)F | 19.83
9 | Cc1cccc(OCCCNC(=O)Cn2ccc(C)cc2=O)c1 | 9.396
10 | c1cc(-c2nc3c(c(NCCc4c[nH]cn4)n2)CCNCC3)ccn1 | -32.96
11 | Cn1cc(CN2CCc3c(nc(-c4ccccn4)[nH]c3=O)C2)cn1 | -205.6
12 | CCn1ccnc1CN1CCCC1c1noc(C2CC2)n1 (configuration not stated) | -4.423
13 | CN(C)Cc1cc(C2CCN(C(=O)C3CC34CCC4)CC2)nn1C.Cl (configuration not stated) | -10.56
14 | Cn1ccc(-c2cc(C(=O)N3CCC(C(N)=O)CC3)c3ccccn23)n1 | 6.568
15 | CC(C)CNc1nc(C(=O)/N=c2\[nH]nc(C(C)(C)C)s2)cs1 | 29.68
16 | Cc1cc(NCCNc2cccnc2)nc(-c2ccccc2O)n1 | 65.56
17 | O=C(O)C(F)(F)F.c1cc(CN2CCO[C@H]3[C@H](OCC4CCOCC4)CC[C@@H]32)co1 | 4.016
18 | O=C(NCCc1cccs1)[C@H]1CO[C@H]2CCN(CC3CC3)C[C@H]2C1.O=C(O)C(F)(F)F | 1.069
19 | O=C(N1CCCO1)[C@@]12CCO[C@@H]1CCN(Cc1ccc(F)cc1)C2.O=C(O)C(F)(F)F | -15.72

Row | SMILES | Percent Effect [%]
20 | Cc1ccc(CN2CCC3(CCN(c4cnn(C)c4)C3=O)C2)s1.O=C(O)C(F)(F)F (configuration not stated) | -24.12
21 | COc1cccc(Nc2nc(N3CCCC3)nc3c2CNCC3)c1.Cl | 69.1
22 | Cc1cc(C)n(CC2CCCCN2CC(=O)Nc2nncs2)n1 (configuration not stated) | 69.77
23 | CC(=O)N1CC[C@H]2OCC[C@@]2(C(=O)NCc2cnc(C)cn2)C1 | 51.19
24 | Cc1nc2c(Nc3cccc(C#N)c3)nc(N)nc2n1C | 102.2
25 | Cn1c(CCC(=O)N2CCCC3(CC2)CNC(=O)O3)nc2cccnc21 (configuration not stated) | -15.92
26 | Cc1cnc(C(=O)N2CCC3(CCN3Cc3ccc(F)cc3)C2)cn1.O=C(O)C(F)(F)F (configuration not stated) | -3.427
27 | COCC1COCCC12CCN(Cc1nccs1)CC2.O=C(O)C(F)(F)F (configuration not stated) | 8.236
28 | NC(=O)N1CC[C@H](O)[C@@H]1Cc1cccnc1.O=C(O)C(F)(F)F | -3.918
29 | Cl.NCC(=O)N1CCC(c2ccnc(Nc3cc(C(F)(F)F)ccn3)n2)C1 (configuration not stated) | -2.931
30 | Cc1ccc(CN2CC[C@@H]3OCCN(Cc4ccncc4)[C@H]3CC2)s1.O=C(O)C(F)(F)F.O=C(O)C(F)(F)F.O=C(O)C(F)(F)F | 43.06
31 | COC1COC2(CCN(Cc3cccc(Cl)c3)CC2)C1.O=C(O)C(F)(F)F (configuration not stated) | -14.26
32 | CN(CCCOc1ccccc1)Cc1nc2c(cnn2C)c(=O)[nH]1 | -3.727
33 | CCn1nc(C)c(CN(C)S(=O)(=O)c2cnn(C)c2)c1C | 0.2173
34 | CC(NC(=O)NCCCN1CCCCCC1)c1nncn1C (configuration not stated) | 12.17
35 | O=C(N[C@H]1CCCC[C@@H]1O)c1ccc2nc(-c3ccccc3)[nH]c2c1 | 0.8647
36 | CC(C)Nc1ccnc(N2Cc3cnc(C(C)(C)C)nc3C2)n1 | 52.72
37 | Cc1cccnc1CN(C)C(C(=O)O)c1ccc(-c2ccn[nH]2)cc1 (configuration not stated) | 46.05
38 | O=C(C1CCC1)N1CCC(=O)N(C2CC2)Cc2cc(F)ccc21 | 39.59

Row | SMILES | Percent Effect [%]
39 | CC(C)(C)c1n[nH]cc1CNCC1CCN(CC(F)(F)F)C1.Cl (configuration not stated) | -7.348
40 | O=C(O)C(F)(F)F.O=C(O)C(F)(F)F.O=C(c1ccnnc1)N1C[C@@H]2OCCN(CCN3CCCC3)[C@@H]2C1 | -5.03
41 | CNC(=O)[C@H]1C[C@@H]2CN(C(=O)Nc3ccccc3)C[C@H]1O2 | -29.03
42 | CN(C)CCN1CC[C@@H]2O[C@@H](COCC(=O)N3CCCC3)CC[C@@H]21.O=C(O)C(F)(F)F.O=C(O)C(F)(F)F | -33.31
43 | CC(C)c1nnc2n1CCN(Cc1csc(-c3cnn(C)c3)n1)C2 | 2.86
44 | Cc1ccccc1CNC(=O)Cc1c(C)nc2cc(=O)[nH]n2c1C | 17.46
45 | O=C(O)CC(O)(CC(=O)O)C(=O)O.OC1CCCN(Cc2ccnc(-c3cccnc3)n2)C1 (configuration not stated) | -5.175
46 | CCN(CC)C(=O)Cn1ccc2cc(NC(=O)NC3CC3)ccc21 | 61.18
47 | O=C(NCc1ccccn1)[C@H]1COC[C@H]2CN(Cc3ccoc3)C[C@H]21.O=C(O)C(F)(F)F.O=C(O)C(F)(F)F | 2.625
48 | COCCN1CCOCC2(C1)CN(C(=O)c1conc1C)CCO2.O=C(O)C(F)(F)F (configuration not stated) | 15.5
49 | CCOC(=O)CSc1nnc([C@@H](N)CC(C)C)o1.Cl | -13.08
50 | COc1ccc(C(=O)N2Cc3cc(C)ccc3OCC2CN(C)C)cc1.Cl (configuration not stated) | -9.159
51 | CC(C)Nc1nc(N2CCCC2)nc2c1CN(S(C)(=O)=O)CC2 | 11
52 | Cn1ncc2c1NC(=O)CC2c1ccccc1Cl (configuration not stated) | -2.735
53 | CC(=O)c1c(C)nn(CC(=O)Nc2ccc(Br)cc2)c1C | 105.9
54 | Cc1ccc(-c2ccc(C3CNCCO3)nc2)cc1.Cl (configuration not stated) | -12.85
55 | Cc1cc(C(=O)N2CCN(c3nc4c(C)cccc4s3)CC2)no1 | 96.55
56 | Cc1cnn(CC2CN(CCS(C)(=O)=O)CCO2)c1 (configuration not stated) | 3.305
57 | CC(=O)NC1CCN(c2cc(C3CCNCC3)nc(C)n2)C1 (configuration not stated) | -7.027
